# Mac1 fbg inh: CD11b/CD18-fibrinogen binding inhibition. AID 1497. inhibition, % at 10 µM. K562 CD11b/CD18 adhesion to fibrinogen, ATPlite luminescence; Mn2+ added to activate the integrin. actives 0.54% (n = 93,000). P05107+P11215;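 active = primary inhibition of 50% or more at 10 µM, then 40% or more on retest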
# Cav32 inh: inhibitors of human Cav3.2 T-type calcium channel; O95180; Cav3.2-expressing cells, Fluo-4 calcium fluorescence FDSS; hits give low values; B-score at 10 µM; actives 4% (n = 100,000); AID 449739;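 active = single-dose well whose peak fluorescence ratio is a statistical outlier from its plate by either plate-standardised score or position-corrected B-score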
# Target sequence (O95180 whole entry, looked up): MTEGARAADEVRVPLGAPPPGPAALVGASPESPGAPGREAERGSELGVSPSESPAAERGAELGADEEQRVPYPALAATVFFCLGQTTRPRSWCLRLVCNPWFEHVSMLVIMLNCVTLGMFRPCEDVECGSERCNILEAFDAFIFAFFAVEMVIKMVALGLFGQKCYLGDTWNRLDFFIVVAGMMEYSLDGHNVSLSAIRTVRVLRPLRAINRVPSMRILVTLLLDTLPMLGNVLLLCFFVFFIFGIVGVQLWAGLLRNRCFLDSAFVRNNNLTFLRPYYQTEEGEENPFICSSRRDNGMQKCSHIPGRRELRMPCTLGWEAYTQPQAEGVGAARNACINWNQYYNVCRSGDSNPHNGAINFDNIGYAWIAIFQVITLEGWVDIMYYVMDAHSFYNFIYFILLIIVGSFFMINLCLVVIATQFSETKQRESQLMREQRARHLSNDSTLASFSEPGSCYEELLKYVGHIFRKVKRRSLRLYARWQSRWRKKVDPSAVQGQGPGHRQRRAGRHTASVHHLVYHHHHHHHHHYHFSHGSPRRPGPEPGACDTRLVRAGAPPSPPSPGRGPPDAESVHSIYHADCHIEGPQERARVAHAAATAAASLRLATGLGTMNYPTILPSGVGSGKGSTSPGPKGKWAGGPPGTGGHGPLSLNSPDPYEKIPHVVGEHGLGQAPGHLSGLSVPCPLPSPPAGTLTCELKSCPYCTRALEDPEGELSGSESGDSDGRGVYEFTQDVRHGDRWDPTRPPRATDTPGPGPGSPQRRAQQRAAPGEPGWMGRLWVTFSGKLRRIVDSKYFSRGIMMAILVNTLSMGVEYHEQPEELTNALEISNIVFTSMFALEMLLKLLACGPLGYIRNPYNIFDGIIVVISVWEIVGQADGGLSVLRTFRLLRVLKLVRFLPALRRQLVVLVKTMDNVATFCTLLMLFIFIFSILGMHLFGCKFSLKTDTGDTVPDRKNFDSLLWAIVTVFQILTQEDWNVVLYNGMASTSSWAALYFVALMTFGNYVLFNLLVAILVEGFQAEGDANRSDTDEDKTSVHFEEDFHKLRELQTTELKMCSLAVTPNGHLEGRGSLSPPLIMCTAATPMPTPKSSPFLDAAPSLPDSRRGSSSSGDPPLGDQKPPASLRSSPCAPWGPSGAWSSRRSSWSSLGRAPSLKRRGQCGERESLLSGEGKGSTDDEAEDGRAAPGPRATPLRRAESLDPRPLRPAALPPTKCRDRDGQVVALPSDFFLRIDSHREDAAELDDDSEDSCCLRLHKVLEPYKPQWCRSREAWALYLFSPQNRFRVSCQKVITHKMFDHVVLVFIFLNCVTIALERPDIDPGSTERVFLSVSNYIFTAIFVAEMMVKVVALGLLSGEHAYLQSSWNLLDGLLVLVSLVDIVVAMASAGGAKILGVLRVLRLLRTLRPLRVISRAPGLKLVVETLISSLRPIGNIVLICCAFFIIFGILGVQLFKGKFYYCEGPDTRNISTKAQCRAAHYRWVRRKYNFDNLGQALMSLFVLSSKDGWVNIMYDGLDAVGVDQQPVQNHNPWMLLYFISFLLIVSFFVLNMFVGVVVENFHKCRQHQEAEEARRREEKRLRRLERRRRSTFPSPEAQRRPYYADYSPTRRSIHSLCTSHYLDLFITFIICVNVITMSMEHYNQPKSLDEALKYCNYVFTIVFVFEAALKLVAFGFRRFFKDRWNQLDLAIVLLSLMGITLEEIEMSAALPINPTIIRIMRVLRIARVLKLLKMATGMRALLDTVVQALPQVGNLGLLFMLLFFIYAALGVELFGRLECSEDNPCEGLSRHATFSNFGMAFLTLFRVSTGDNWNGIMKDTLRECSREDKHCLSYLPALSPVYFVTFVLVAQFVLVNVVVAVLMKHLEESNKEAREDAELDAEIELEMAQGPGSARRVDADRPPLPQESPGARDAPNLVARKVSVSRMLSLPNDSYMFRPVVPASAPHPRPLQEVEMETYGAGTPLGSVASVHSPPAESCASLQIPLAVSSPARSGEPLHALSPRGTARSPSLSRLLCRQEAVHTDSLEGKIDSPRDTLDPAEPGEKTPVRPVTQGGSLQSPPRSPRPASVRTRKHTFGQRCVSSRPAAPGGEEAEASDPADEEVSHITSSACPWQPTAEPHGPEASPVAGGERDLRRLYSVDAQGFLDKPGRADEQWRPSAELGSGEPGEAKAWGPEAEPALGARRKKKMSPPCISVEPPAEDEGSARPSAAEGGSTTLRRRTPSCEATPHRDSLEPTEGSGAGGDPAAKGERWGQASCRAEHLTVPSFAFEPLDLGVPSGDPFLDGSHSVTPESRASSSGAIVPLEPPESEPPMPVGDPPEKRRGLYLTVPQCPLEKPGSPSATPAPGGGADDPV
# PTK2B oligo ant: Pyk2 (human) oligomerization antagonism. AID 1347419. Q293 cells, Pyk2 FERM NanoBiT luminescence; hits give low values. z-score (the deposit names both 25 µM and 10 µM). actives 0.83% (n = 99,000);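 active = Z-score of -3 or lower, scaled per plate to the spread of control and sample wells; inactive = z-score above -3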;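 note: negative z-score means lost luminescence so less FERM oligomerization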
# MRP resist rev: reverses drug resistance mediated by MRP; H69AR cells + 2 uM doxorubicin, CellTiter-Glo, 72 h; differential viability (reversal), % at 10 µM; actives 0.04% (n = 85,000); AID 602;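 active = viability drop by adding the cancer drug above about 55%, with treated viability meeting a 40% cutoff, limit read from the data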;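 note: viability without doxorubicin minus viability with 2 µM doxorubicin for each compound; larger differential means the compound sensitizes cells more to doxorubicin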
# Mac1 fbg enh: CD11b/CD18-fibrinogen binding enhancement; P05107+P11215; K562 CD11b/CD18 adhesion to fibrinogen, ATPlite luminescence; activation, % at 10 µM; actives 0.07% (n = 93,000); AID 1499;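 active = 10 µM primary screen giving 50% or more activity, confirmed by 40% or more on retest at that dose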
# MRP1 act: MRP-1 activation | H69AR cells + doxorubicin, viability rescue, CellTiter-Glo | viability increase, % at 10 µM | actives 0.61% (n = 140,000) | AID 799;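 active = viability gain under doxorubicin at or above a set limit, the compound median plus 3 SD, cut at about 4.7% in these data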;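 note: MRP-1 overexpressing cells given doxorubicin 25 µM after compound pretreatment; 18-22 h compound pretreatment then 72 h with doxorubicin before readout; 0% = doxorubicin-only wells and 100% = vehicle-treated cells without doxorubicin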
# * marks the source's active call; other numbers are inactive results; nt = not tested or not shown; ! = not confirmed by another sample. This is a sample that favours compounds with a hit; in the whole collection about 4.1% have one here.
SMILES,Mac1 fbg inh,Cav32 inh,PTK2B oligo ant,MRP resist rev,Mac1 fbg enh,MRP1 act
CC(C)[C@H](Nc1ccc(S(=O)(=O)N2CCOCC2)cc1[N+](=O)[O-])C(=O)OCC(=O)N(C(C)C)C(C)C,nt,nt,nt,nt,nt,-3.7
CCOc1nc(C)ccc1-c1noc(-c2ccccc2OC)n1,-0.1,-1.58,-1.01,0.8,-0.9,-1.9
O=C(O/N=C/c1ccc2c(c1)OCO2)c1ccccc1Cl,nt,-0.104,nt,nt,nt,0.4
CCOC(=O)c1cc(NC(=O)c2cc(C)on2)cc(C(=O)OCC)c1,-5.9,0.0634,-0.71,-9.2,14.7,-1.1
O=C(CNC(=O)c1ccccc1F)OC(C(=O)Nc1cc(C(F)(F)F)ccc1Cl)c1ccccc1 (stereo unspecified),6.6,-5.42*,-1.29,nt,-0.4,0.8
CCC1(C)Cc2c(sc3nnn(CC(=O)Nc4ccccc4)c(=O)c23)CO1 (stereo unspecified),-9.5,-0.358,-1.38,nt,0.5,5.0*
CC(C)C(=O)NC(c1ccccc1Cl)c1c(O)ccc2ccccc12 (stereo unspecified),-1.7,0.846,-3.81*,nt,-0.6,-1.5
CCN1CCN(C(=O)CCCn2c(C)c3cnn(-c4ccccc4)c(=O)c3c2C)CC1,-3.3,2.02,nt,-1.7,-2.7,-0.2
CN1CCN(CCCN2c3ccccc3Sc3ccc(Cl)cc32)CC1,nt,-5.1*!,nt,0.1,nt,-3.6
COc1c2occc2c(OC)c2c(=O)cc(C(F)(F)C(F)(F)F)oc12,-2.0,-0.51,-3.21*,3.3,3.8,-0.7
CC1CCCN(C(=O)c2ccc3c(=O)n(Cc4ccc5c(c4)OCO5)c(=S)[nH]c3c2)C1 (stereo unspecified),3.3,-5.27*,-0.44,25.9,-3.4,-3.8
COc1ccc(NS(=O)(=O)c2cccc(C(=O)NNC(=O)c3cc(C)oc3C)c2)cc1,nt,nt,nt,nt,nt,-1.1
COCCn1c(C)cc(C2=NNC(=Nc3ccccc3F)SC2)c1C,30.5,-4.44*,0.14,9.1,25.1,-1.6
CCCOC(=O)c1ccc(Oc2c(-c3ccc(OCC)cc3O)n[nH]c2C)cc1,24.0,-0.199,-1.99,0.9,1.5,-1.3
O=C(CSc1ncc(-c2ccc(F)cc2)n1Cc1ccco1)Nc1ccc2c(c1)OCO2,69.4,-4.75*,0.17,-33.5,-4.6,2.9
Cc1ccc(C(=O)CC2(O)C(=O)N(Cc3ccccc3)c3ccccc32)o1 (stereo unspecified),3.5,-1.39,0.67,-4.4,3.2,-4.7
CCOC(=O)c1c(NS(C)(=O)=O)sc2c1CCC(C)C2 (stereo unspecified),-5.4,-10.2*,2.48,-6.2,-0.4,0.5
CSCC[C@H](NC(=O)c1cccc([N+](=O)[O-])c1C)c1nc2ccccc2[nH]1,nt,nt,nt,nt,nt,-1.7
COc1ccc(OC)c(C(=O)c2coc3ccc(O)cc23)c1,-6.4,-4.68*,-1.36,-28.7,1.9,-1.7
COc1ccc(C(=O)C/C(=C\C(=O)c2ccc(C)cc2)c2ccccc2)cc1,nt,-4.25*,-0.31,nt,nt,-2.7
Cc1ccc(-c2cc(N)n(Cc3ccc(Cl)cc3)n2)cc1,nt,-4.97*,-0.9,nt,nt,-2.5
CCN(C(=O)c1cc2cc3ccc(C)cc3nc2o1)c1ccc(OC)cc1,-24.4,-3.26,-2.34,-0.9,7.6,6.6*
O=C(Nc1ccc2oc(-c3ccccc3F)nc2c1)c1ccc2c(c1)OCCO2,15.1,-0.158,-3.14*,nt,-3.2,-1.7
COc1ccc(S(=O)(=O)Nc2cccc(NC(C)=O)c2)cc1,17.2,-0.198,0.22,-2.1,-3.0,-2.0
CC1Cc2cc(-c3csc(NC(=O)Cc4cccs4)n3)ccc2N1S(C)(=O)=O (stereo unspecified),92.4,nt,-3.12*,-3.4,-6.6,1.4
SMILES,Mac1 fbg inh,Cav32 inh,PTK2B oligo ant,MRP resist rev,Mac1 fbg enh,MRP1 act
COc1ccc(C/C(O)=C(\C#N)c2nc3ccccc3s2)cc1,104.1*,-3.07,-0.06,-14.6,-11.2,-0.2
CN(C)/C=C(\C#N)C(=O)c1cccc(Oc2ccc(Br)cc2)c1,20.5,-4.24*,0.69,14.1,-2.9,-0.5
COc1ccc(C(=O)NC(=S)Nc2nc(C)c(C(=O)N(C)C)s2)cc1,14.5,0.062,0.94,nt,-2.9,0.3
Cc1nn(Cc2cccc(F)c2)c(C)c1NC(=O)c1c([N+](=O)[O-])c(C)nn1C,-6.6,0.0982,0.19,nt,-1.6,-0.5
CC1(C)CC(=O)c2c(nc(SCC(=O)Nc3nsc(-c4ccccc4)n3)c(C#N)c2-c2ccccc2)C1,16.7,-2.36*,-1.71,nt,2.6,-5.7
O=S(=O)(c1ccc2c(c1)OCCO2)N1CCC(O)(c2ccc(Cl)cc2)CC1,81.5,-1.88,-3.2*,-11.8,-5.1,-0.9
O=S(=O)(c1cccc2nsnc12)N1CCOCC1,5.5,-0.0908,0.3,-11.7,-1.3,-0.6
O=S1(=O)CC(N2CCOCC2)c2ccccc21 (stereo unspecified),-11.0,0.0484,0.42,-31.0,-5.9,-0.1
O=C(Cn1nnc2ccccc21)OCC(=O)c1ccc(Cl)c(Cl)c1,nt,0.15,-3.97*,6.2,nt,-3.1
COc1ccc(NC(=O)c2cc(C3CC3)on2)c(OC)c1,-30.3,-0.457,nt,-6.5,0.9,-2.1
CC(=O)C1=C(O)C(=O)N(CCC(=O)O)C1c1ccccc1Cl (stereo unspecified),-2.6,1.07,0.31,-1.1,0.0,-0.4
Clc1cccc(Cl)c1Cn1cnc2c(N3CCCCCC3)ncnc21,-26.2,-0.238,-3.41*,-8.0,8.1,-0.8
Cc1ccc2nc(/C(C#N)=C\c3ccc(N4CCOCC4)o3)[nH]c2c1,nt,-5.01*,0.19,-22.7,nt,-2.4
CN(CC(=O)Nc1ccccc1N1CCOCC1)S(=O)(=O)c1ccc(Cl)cc1,-11.2,-0.0616,-1.68,-3.8,-4.2,-2.3
Cc1ccc2c(c1)N(CC(=O)c1cccc(Cl)c1)C(=O)C(C)O2 (stereo unspecified),-8.4,0.0238,-0.47,nt,-1.2,-4.2
C=CCSC1=C(C#N)C(c2ccccc2)CC(=O)N1 (stereo unspecified),-3.7,0.502,0.04,-45.3,4.4,-1.2
CC(C)=C(NC(=O)c1ccccc1)C(=O)NCCCC(=O)O,1.7,-0.0456,-0.52,2.2,2.8,-2.3
O=C(N/N=C\c1ccc(Sc2ccccn2)o1)c1cccc(F)c1,nt,1.17,-1.27,nt,nt,-3.3
CC(C)c1ccc(NC(=O)COc2nnc(-c3cccs3)c(-c3cccs3)n2)cc1,-10.6,-5.08*,-1.47,nt,-2.4,2.4
CC(C)c1ccc(NC(=O)COC(=O)CCC(=O)c2cccs2)cc1,25.0,nt,nt,nt,-0.1,-1.1
Cn1c(=O)[nH]c(=O)c2[nH]c(CN3CCN(Cc4ccccc4)CC3)nc21,nt,-0.0166,nt,4.4,nt,nt
COc1ccc2ccc3c(c2c1)N=C[C@]1(O3)N(C)c2ccccc2C1(C)C,nt,-1.49,-1.78,10.2,nt,-2.7
N#Cc1c2n(c3c(=O)n(Cc4ccccc4Cl)cnc13)CCCC2,3.0,0.983,-2.92,-2.7,2.3,-1.4
O=C(CN(Cc1ccc2c(c1)OCO2)C(=O)CSc1nc2ccccc2o1)NC1CCCCC1,0.5,-3.93*,-0.54,-47.6,-0.6,-1.6
CC1CCc2nc(NC(=O)CN3CCN(c4ccc(F)cc4)CC3)sc2C1 (stereo unspecified),23.7,-5.04*,-0.69,11.3,-2.3,-1.9

# Assay outcomes from PubChem BioAssay.
